The panel holds about 83,000 compounds, 20% with a hit somewhere; the sample as a whole holds those more often.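 96-well plates, one dose, 48 hours. Percent growth reported; active if below 10.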 Activity calls are given as the source filed them.
Tested on: HL-60(TB) leukemia
Assay: NCI-60 one-dose screen, 48 h (100 = growth as untreated, 0 = no growth, -100 = all killed)
Details: 10 µM unless noted

Compound | growth
CCCCCCCCCCCCCCCCCC1=NC(C)(C)CN1CCO | -62.2% (active)
O=C(CC1Sc2ccccc2NC1=O)NNc1ccc(F)cc1 (centres undefined) | 14.3% (inactive)
CCN1CCN(C(=O)[C@]23CCC(C)(C)C[C@@H]2C2=CC[C@@H]4[C@@]5(C)C/C(=C/c6cccnc6)C(=O)C(C)(C)[C@@H]5CC[C@@]4(C)[C@]2(C)CC3)CC1 | -37.3% (active)
COc1cccc(-c2nc3sccn3c2-c2ccnc(NCCCNS(=O)(=O)c3ccc(Cl)cc3)c2)c1 | 27.4% (inactive)
Fc1ccccc1-c1cnn2cc(-c3ccccc3)cnc12 | 98.6% (inactive)
NC(=O)NCCCC(N)C(=O)O (centres undefined) | 105% (inactive)
Cc1cc(C(O)(c2ccc(Nc3ccccc3)cc2)c2ccc(Nc3ccc(S(=O)(=O)O)cc3)cc2)ccc1N (centres undefined) | -7.9% (active)
N#Cc1cncc(-c2ccc3ncnc(Nc4cccc(Cl)c4)c3c2)c1 | 97.2% (inactive)
C[N+]1=C(/C=C\C=C\c2ccccc2)C(C)(C)c2ccccc21 | -22.2% (active)
O=C(O)c1ccc2c(c1Sc1ccccc1)C(=O)c1ccccc1C2=O | 95.8% (inactive)
COC(=O)c1c2c(c(C)[n+]([O-])c1C)C(=O)C=C(NCc1ccccc1)C2=O | -31.4% (active)
Cc1ccc(S(=O)(=O)NCCCNc2cc(-c3cn(C(C)(C)C)nc3-c3cccc(O)c3)ccn2)cc1 | 66.6% (inactive)
CC1(C)CCCC2=C1C(=O)N(SC(Cl)(Cl)Cl)C2=O | 76.1% (inactive)
C/C(=N/Nc1nc2ccccc2n1C)c1ccccn1 | -19% (active)
COC(=O)c1c(C)c2n(c1C)C(=O)C(c1ccccc1)=C2 | 67% (inactive)
CCN(CC)CCOc1ccc(/C(=C(\C)c2ccc(F)c(OC)c2)c2ccc(Cl)cc2)cc1 | -27.9% (active)
Cn1cc(-c2nc3c(F)cc4[nH]ncc4c3c3c2CCCC3)c(C(F)F)n1 | 10.8% (inactive)
CC(CN(C)C)Oc1ccccc1NC1=C(Cl)C(=O)C(Nc2ccccc2OC(C)CN(C)C)=C(Cl)C1=O (centres undefined) | -41.8% (active)
CC(=Nc1ccccc1)C1=C(O)C(Cc2ccc(F)cc2)NC1=O (centres undefined) | -12.3% (active)
COc1cc(C2CC(=O)c3ccccc3N2)cc(OC)c1OC (centres undefined) | 98.8% (inactive)

Compound | growth
COc1cc2c(cc1-c1c(C)noc1C)ncc1nc(C3CCCCC3)n(C3CCC(OC(F)F)CC3)c12 (centres undefined) | -25.1% (active)
COc1cccc(/C=C2\Oc3cc(OCCCN4CCCC4)ccc3C2=O)c1OC | 96.3% (inactive)
COc1ccc(-n2nc(C)c3c(Nc4ccc(NC(=O)Nc5ccc(Cl)c(C(F)(F)F)c5)cc4)ncnc32)cc1 | -9.54% (active)
CCN1C(=O)/C(=C/C(=O)OC)S/C1=N\NC(=O)c1cc2ccc1/C=C\c1ccc(cc1)/C=C\2 | 88.4% (inactive)
COc1cc(/C=C/c2ccc3c(Br)cc(Br)c(O)c3n2)ccc1O | -47.3% (active)
C=CCn1c(SCC(=O)Nc2ccc(C(=O)/C=C/c3cc(OC)c(OC)c(OC)c3)cc2)nnc1-c1ccc(Cl)cc1 | 12.3% (inactive)
Nc1cc(-c2ccc(Cl)cc2)nn1-c1nnc(/C=C/c2ccco2)c(=O)[nH]1 | 52.2% (inactive)
COc1ccc(-n2nc(C)c3c(Nc4ccc(NC(=O)Nc5cc(C(F)(F)F)ccc5F)cc4)ncnc32)cc1 | 45.8% (inactive)
CC(=O)c1ccc2c(c1)CCN2 | 106% (inactive)
S=c1nc(-c2ccccc2)oc(=NC2CCCCC2)n1C1CCCCC1 | -36.5% (active)
CC(C)(C)OC(=O)N1CCC(O)[C@@H](O[Si](c2ccccc2)(c2ccccc2)C(C)(C)C)[C@H]1/C=C/c1ccccc1 (some centres undefined) | 55.9% (inactive)
CN(C)/C=C1\SC(=Nc2ccc(Cl)cc2)NC1=O | 99.5% (inactive)
Clc1nccc2c(-c3csc(-c4c[nH]c5ccccc45)n3)c[nH]c12 | 29.4% (inactive)
COc1ccc(/C(C)=C(\c2ccc(Cl)cc2)c2ccc(OCCN3CCCCC3)cc2)cc1 | 32.8% (inactive)
CC(C)C(C#N)(C(C)C)C(C)C | 109% (inactive)
COc1cc(C2=NNC(c3ccc(N(C)C)cc3)C2)cc(OC)c1OC (centres undefined) | -33.6% (active)
Brc1ccc(-c2cnc3nonc3n2)cc1 | 19.6% (inactive)
O=C(/C=C/c1ccccc1)CC(c1ccccc1)N1CCOCC1 (centres undefined) | 70.7% (inactive)
O=[N+]([O-])c1ccc(Br)o1 | 74.8% (inactive)

— PubChem BioAssay (NCI)
